CtBP-E1A inh = inhibitors of CtBP/E1A interaction. AlphaScreen GST-E1A/His-CtBP binding, 1536-well; stronger effect = lower value. activity change, % (no concentration beside the values). 340,000 tested, 0.49% active. AID 651724; in the data active = activity change below about -65%; inconclusive = mostly about -30% to -63%; note: % is set by controls: 0 for no effect and ±100 for the full control effect
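Homogeneous bead-based format: GST-tagged E1A captured on glutathione donor beads, His-tagged CtBP on nickel acceptor beads; compounds precede bead addition by 2 h at 37 °C.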
TGFb SMAD3 inh = TGF-b pathway inhibition. HepG2 CAGA-GFP TGF-b/SMAD3 reporter, GFP fluorescence, 18 h; TGF-beta stimulated, 500 pg/mL final. Potency, µM (titrated, usually from 46.1 µM), without a hit: top-dose activity, negative = inhibition, most hits filed as inhibitors. 410,000 tested, 1.2% active. AID 588855; note: potency is the fitted concentration of half-maximal effect; % is set by controls: 0 for no effect and ±100 for the full control effect; nearly all actives have a fitted effect of over 65% in size
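Read-out: total well GFP (ex488/em500-530) summed from mean per-cell fluorescence. Cells: HEPG2 CAGA-GFP, 1% FBS DMEM, 18 h at 37 degrees C with 500 pg/mL final TGF-beta. Unstimulated wells served as the full-inhibition control; stimulated DMSO wells = 0%.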
HepG2 viability = kills HepG2 cells in TGF-b inhibitor counter-screen | Potency, µM (doses to about 46.1 µM), for the others: at the top dose activity change, negative = cytotoxicity, usual class: cytotoxic | HepG2 CAGA-GFP viability, ATP luminescence, 18 h | 410,000 tested, 0.76% active | AID 588856; note: potency is the fitted concentration of half-maximal effect
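HepG2 CAGA-GFP cells (1000/well, DMEM with 1% FBS) received compound, then TGF-beta at 500 pg/mL final, and were incubated 18 hours at 37 degrees C. Viability was read by CellTiter-Glo luminescence. Media-only wells were set as complete cell-killing and DMSO as no toxicity.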
ATXN2 expr inh = ATXN2 expression inhibition | HEK-293 ATXN2-luciferase reporter, luminescence, 24 h | 360,000 tested, 0.72% active | AID 1745845 | Potency, µM (titrated, usually from 57 µM), for inactives: at the top dose activity change, negative = inhibition, most hits filed as inhibitors; note: potency is the fitted concentration of half-maximal effect; % is set by controls: 0 for no effect and ±100 for the full control effect; nearly all actives have a fitted effect of over 55% in size
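qHTS (up to 57 uM final) was run with 24 h compound exposure of reporter cells at 37 °C. Each well was multiplexed: SteadyGlo luminescence measured ATXN2-luciferase expression after a fluorogenic Gly-Phe-AFC viability readout (25 uM final).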
ATXN viability = reduces viability in counter-screen for ATXN expression inhibitors; AID 651635; S2 cells (HEK-293 line with an ATXN2-luciferase reporter) viability, CellTiter-Fluor protease fluorescence, 24 h; Potency, µM (titrated, usually from 56.7 µM), most hits filed as cytotoxic; 400,000 tested, 0.49% active; note: potency is the fitted concentration of half-maximal effect; nearly all actives have a fitted effect of over 40% in size
Six1-Eya2 inh = Six1/Eya2 interaction inhibition | activity change, % (concentration not given with the values) | 360,000 tested, 0.56% active | Q15475+O00167 | AlphaScreen GST-Six1/His-Eya2 binding, biochemical; stronger effect = lower value; in the data active = activity change below about -65%; inconclusive = mostly about -30% to -63%; note: % is set by controls: 0 for no effect and ±100 for the full control effect
Target sequence (O00167 whole entry, looked up): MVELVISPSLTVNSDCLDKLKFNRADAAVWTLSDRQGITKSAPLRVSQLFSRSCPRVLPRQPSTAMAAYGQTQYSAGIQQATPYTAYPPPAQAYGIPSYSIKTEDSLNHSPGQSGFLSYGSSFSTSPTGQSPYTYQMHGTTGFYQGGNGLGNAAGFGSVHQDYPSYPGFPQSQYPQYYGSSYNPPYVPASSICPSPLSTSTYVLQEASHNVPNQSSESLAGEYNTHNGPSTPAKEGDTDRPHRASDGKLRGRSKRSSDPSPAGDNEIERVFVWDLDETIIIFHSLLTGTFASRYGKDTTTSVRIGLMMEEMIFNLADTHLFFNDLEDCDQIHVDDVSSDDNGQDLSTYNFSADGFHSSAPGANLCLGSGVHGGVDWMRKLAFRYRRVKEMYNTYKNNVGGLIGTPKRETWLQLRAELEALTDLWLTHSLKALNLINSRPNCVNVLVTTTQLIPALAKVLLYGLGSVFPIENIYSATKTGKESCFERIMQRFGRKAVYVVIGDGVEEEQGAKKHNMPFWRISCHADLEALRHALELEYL
Target sequence (Q15475 whole entry, looked up): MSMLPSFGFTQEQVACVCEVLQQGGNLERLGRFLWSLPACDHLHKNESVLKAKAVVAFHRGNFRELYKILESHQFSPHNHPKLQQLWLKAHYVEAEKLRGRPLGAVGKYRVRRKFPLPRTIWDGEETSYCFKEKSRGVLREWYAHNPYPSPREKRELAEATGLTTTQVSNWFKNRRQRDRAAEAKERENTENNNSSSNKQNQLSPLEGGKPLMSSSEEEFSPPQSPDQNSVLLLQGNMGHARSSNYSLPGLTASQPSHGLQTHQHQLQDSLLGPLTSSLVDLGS
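GST-Six1 + His-Eya2 (5X stock: 250/500 nM); Tris pH 8.0, 300 mM NaCl, 0.05% BSA, 0.02% Tween 20; GSH donor/Ni acceptor beads; 1 h 37 °C dark; AlphaScreen readout.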
* = called active by the depositor; i = inactive; ? = inconclusive; . = no result given. Hits are enriched below; roughly 2.8% of the tested compounds scored in any of these assays. Unless noted, calls come from the whole dose curve; as a rule, active = well fitted curve in the direction sought with a large enough effect; inconclusive = small, poorly fitted or top-dose-only effect, or another doubt; inactive = no such curve, though single readings can be large; an effect the other way counts as inactive or inconclusive.

SMILES | CtBP-E1A inh | TGFb SMAD3 inh | HepG2 viability | ATXN2 expr inh | ATXN viability | Six1-Eya2 inh
Cc1cccc(-c2nc(Nc3ccc(N4CCOCC4)cc3)c3ccccc3n2)c1 | -28.4 | 0.0% | 0.3% | 3.2% | ? | -23.9
CC(=O)NC(c1ccc(C(C)C)cc1)c1ccc2cccnc2c1O (stereo not drawn) | ? | ? | -53.8% | 3.16µM* | ? | ?
O=C(Nc1nc(-c2cccs2)cs1)c1ccc([N+](=O)[O-])o1 | 0.4 | ? | 11.2µM* | -23.5% | ? | -4.4
CCn1c(NCc2ccc(OC)c(OC)c2)nc2ccccc21 | . | -19.7% | -23.6% | . | . | .
Cc1cccc(OCC(=O)NCC(=O)N/N=C/c2ccccc2)c1 | 2.5 | -4.7% | 5.8% | -6.4% | i | -2.5
CCOC(=O)c1ccc(N2C(=O)c3n[nH]c(C)c3C2c2ccc(OCC)cc2)cc1 (stereo not drawn) | . | 11.2µM* | -117.0% | ? | ? | .
COc1ccc(OC)c(NC(=O)c2c(NCc3ccc(OC)c(OC)c3)sc3c2CCC3)c1 | . | -4.4% | -8.7% | ? | . | .
COc1cc(OC)cc(C2=Cc3ccc(OC)cc3C(CC(C)=O)N2c2ccc(C#CC3(N)CCCCC3)cc2)c1 (stereo not drawn) | -19.4 | . | . | -16.5% | 17.8µM* | 11.0
COc1cc2c3nnc(-c4ccc(F)cc4)c-3cn(Cc3cccc(C)c3)c2cc1OC | -1.7 | 29.9% | -15.7% | ? | i | 6.7
Cc1c(CC(=O)NCCCC(=O)O)c(=O)oc2cc3c(cc12)CCC(C)(C)O3 | 4.1 | -0.2% | -2.7% | 3.16µM* | i | -0.6
O=C(CSc1c2c(nc3ccc(Cl)cc13)CCCC2)N1CCCCC1 | . | ? | -54.4% | . | . | .
Cc1ccc(C(=O)CSc2nnnn2C(C)C)c(C)c1 | 9.5 | -2.5% | -5.4% | 7.94µM* | i | 9.0
O=C(O)CN1C(=O)C=CC1=O | 1.3 | 7.3% | -1.9% | . | ? | -4.0
Cc1cccc2nc(CNC(=O)CN3Cc4cc(Cl)ccc4OC(C)C3)cn12 (stereo not drawn) | . | . | . | . | i | .
COCc1c(C(=O)N/N=C\c2ccccn2)nnn1-c1nonc1N | -69.7* | 8.2% | -8.8% | -18.5% | i | -74.3*
Cc1cc(-c2ccnc(-n3ncc(C(=O)NCc4cccnc4)c3C3CC3)n2)c(C)s1 | . | . | . | . | i | .
COc1cc(Cl)c(NC(=O)CCS(=O)(=O)c2cc3c(cc2Cl)NC(=O)CO3)c(OC)c1 | . | 4.6% | 1.1% | 12.8% | i | .
O=C(c1cc(COc2cccc(C(F)(F)F)c2)on1)N1CCC(c2ccncc2)CC1 | 10.6 | ? | -42.6% | 14.1µM* | ? | -1.5
COC(=O)c1cccc(C#CC(NP(=O)(c2ccccc2)c2ccccc2)c2ccccc2)c1 (stereo not drawn) | -5.4 | ? | -41.5% | ? | ? | -13.3
C[C@@H]1CN([C@@H](C)CO)C(=O)c2cc(NC(=O)Nc3ccc(F)cc3)ccc2O[C@@H]1CN(C)Cc1ccc(Oc2ccccc2)cc1 | -13.7 | ? | 15.8µM* | 0.0% | 25.1µM* | -24.1
O=C(O)c1ccccc1C(=O)Nc1ccc(Oc2cccc3ccccc23)cc1 | -5.5 | -1.9% | -30.8% | 1.58µM* | i | -9.8
O=S(=O)(O)CCSSCCS(=O)(=O)O | . | . | . | 6.5% | . | .
COc1ccccc1NS(=O)(=O)c1cccc(C(=O)N/N=C/c2ccc([N+](=O)[O-])o2)c1 | 5.8 | 7.08µM* | -110.3% | ? | ? | -21.7
OC(CNCCc1ccc(C(F)(F)F)cc1)COc1cccc2ccccc12 (stereo not drawn) | . | ? | -113.8% | . | ? | 7.8
C#CCN(C[C@@H]1[C@@H](OC(=O)NCc2ccc(OC)c(OC)c2)[C@@H](OC(=O)NCc2ccc(OC)c(OC)c2)Cn2c(=O)ccc(=O)n21)S(=O)(=O)c1ccc(C)cc1 | 3.6 | ? | -22.8% | ? | 20µM* | 8.2
SMILES | CtBP-E1A inh | TGFb SMAD3 inh | HepG2 viability | ATXN2 expr inh | ATXN viability | Six1-Eya2 inh
CCc1cc(SC#N)cc(CC)c1NC(=O)CCl | -16.4 | 7.94µM* | -81.3% | ? | ? | -17.9
CCC(=O)N[C@H]1CC[C@H](C(=O)N(C)c2ccc(-c3nc4ccccc4o3)cc2)C1 | . | . | . | 22.9% | . | .
O=C(NC(=S)Nc1ccccc1N1CCCCC1)c1ccco1 | -17.9 | 11.2µM* | -42.3% | 19.1% | i | ?
COc1ccc(C2C(O)C(c3c[nH]c4ccccc34)=NN2C(=O)CCl)cc1 (stereo not drawn) | -1.3 | 2.24µM* | 3.98µM* | 6.31µM* | 7.94µM* | -4.0
COc1cc2c(NC3CCN(C)CC3)nc(N3CCCCC3)nc2cc1OCCCN(C)C | . | 10µM* | -78.2% | . | . | .
CC(C)NC(=O)C1(C)CCN1C(=O)Cc1ccc(-c2ccccc2)cc1 (stereo not drawn) | 3.0 | -9.9% | -19.7% | -13.9% | i | 0.7
O=C(O)CSc1nnc(-c2ccc3c(c2)OCO3)o1 | 3.6 | -2.8% | -1.2% | -34.5% | i | 4.5
O=C1C(c2ccc(F)cc2)N(Cc2ccccc2Cl)C(=O)CN1C1CCCCC1 (stereo not drawn) | . | 2.0% | -24.7% | -38.9% | ? | .
c1ccc(CNc2nc(-c3ccccn3)nc3ccccc23)cc1 | -76.8* | 0.0% | -8.9% | ? | i | ?
CCOC(=O)c1ccc(NC(=O)c2nc(SCc3ccccc3F)ncc2Cl)cc1 | . | -32.3% | -16.0% | . | . | .
CCC1C(=O)NCCN1Cc1ccc2c(c1)CN(Cc1ccc(OC)c(OC)c1)CCO2 (stereo not drawn) | . | . | . | . | i | .
CC(C)c1ccc(/C=C(\C#N)c2nc(-c3ccc(O)cc3)cs2)cc1 | . | ? | 17.8µM* | ? | i | .
CN(CC1CCCO1)S(=O)(=O)c1ccc(C(=O)Nc2nc(-c3ccccn3)cs2)cc1 (stereo not drawn) | -92.2* | ? | -15.8% | ? | ? | ?
CC(=O)Nc1cc(-c2ccccc2)cn2c(-c3ccc(F)c(Cl)c3)cnc12 | -7.2 | -9.0% | -37.9% | -5.2% | i | -9.0
Cc1csc2c(N3CCN(C(=O)Nc4ccc(Cl)c(Cl)c4)CC3)ncnc12 | -18.9 | ? | -29.0% | 20µM* | ? | -10.2
O=C(CCC(=O)Nc1cc(C(F)(F)F)ccc1Cl)N/N=C\c1cc([N+](=O)[O-])ccc1O | -66.8* | -18.2% | -20.3% | ? | ? | -29.8
COC(=O)C[C@H]1c2ccccc2S(=O)(=O)N1c1cccc(OC)c1 | -4.0 | 4.0% | -2.1% | 5.7% | ? | 0.8
COc1ccccc1-c1oc2ccccc2c1C#CC1(N)CCCCC1 | -6.3 | ? | -101.3% | ? | 25.1µM* | -5.5
Cc1ccnn1CC(=O)N1CCOc2c(cc(-c3ncc(C(F)(F)F)cc3Cl)cc2OCC2CCCO2)C1 (stereo not drawn) | . | . | . | . | i | .
Cc1cc(C)nc(S[C@H]2C[C@@H](C(=O)N3CCN(c4ccccc4F)CC3)N(Cc3ccccc3C(F)(F)F)C2)n1 | . | . | . | . | i | .
c1ccc(Nc2nc(N3CCCCC3)nc(N3CCCCC3)n2)cc1 | 8.6 | 0.0% | -40.6% | -4.7% | i | 9.6
O=C(NCCc1nc2ccccc2n1CCOc1ccc(Cl)cc1)C1CCCCC1 | . | ? | -96.1% | . | . | .

Compound activity as filed in PubChem.
